The source of these data is PubChem BioAssay (Tox21).

SMILES strings stand for the structures. Records with an inconclusive call do not appear. A number with no mark means an inactive call. The call rests on the fitted dose curve; in most records, active means well fitted cell-killing curve with a large enough effect in the repeat runs; inconclusive means weak or mixed curves; inactive means no such curve, though single readings can be large or run the other way.
On the % scale 0 is the no-effect control and ±100 the full control effect.

A short description of the assay: qHTS assay to identify small molecule antagonists of the peroxisome proliferator-activated receptor delta (PPARd) signaling pathway - cell viability counter screen (AID 743213). Further: nearly all actives have a fitted effect of over 50% in size. To be noted: PPARd-bla HEK293H viability, CellTiter-Glo luminescence, 17 h; series mostly up to 62 µM; viability change, negative = cytotoxic: at the top concentration. From the text: U.S. Tox21 Program National Center for Advancing Translational Sciences [NCATS] NIH Chemical Genomics Center [NCGC] U.S. Environmental Protection Agency [EPA] National Institutes of Environmental Health Sciences [NIEHS] National Toxicology Program [NTP] U.S. Food and Drug Administration [FDA] Tox21 Assay Overview: The peroxisome proliferator-activated receptors (PPARs) are lipid-activated transcription factors of the nuclear receptor superfamily with three distinct subtypes namely PPAR alpha, PPAR delta (PPARd) and PPAR gamma. All these subtypes heterodimerizes with Retinoid X receptor (RXR) and have different physiological functions. […] To identify the compounds that inhibit PPAR-delta signaling, GeneBLAzer PPAR delta UAS-bla HEK293H cell line (Invitrogen, Carlsbad, CA, USA) containing a beta-lactamase reporter gene under the control of an Upstream Activator Sequence (UAS) was used to screen the Tox21 compound library. The cytotoxicity of the Tox21 compound library against the PPARd-bla cell line was tested in parallel by measuring the cell viability using CellTiter-Glo assay (Promega, Madison, WI) in the same wells.
Tox21 Assay Protocol Summary: PPARd-bla cells were dispensed at 3000 cells/5uL/well in 1536-well black wall/clear bottom plates using a Multidrop Combi (Thermo Fisher Scientific, Waltham, MA) dispenser. After the assay plates were incubated at 37 C and 5% CO2 for 5 h, 23 nL of compounds dissolved in DMSO, positive controls or DMSO only was transferred to the assay plate by a Pintool station (Kalypsys, San Diego, CA), followed by addition of 1ul L165041 (300 nM, final concentration in the wells). The assay plates were incubated at 37 C for 17 h, and then 1 uL of LiveBLAzerTM B/G FRET substrate was added using a Bioraptr Flying Reagent Dispenser (FRD) workstation (Beckman Coulter, Indianapolis, IN, USA). The assay plates were incubated at room temperature for 2 h and fluorescence intensity was measured by an Envision plate reader (PerkinElmer, Shelton, CT). For cell viability readout that measures cytotoxicity, 3 ul/well of CellTiter-Glo reagent was added into the assay plates using a Bioraptr FRD. After 30 min incubation at room temperature, the luminescence intensity in the plates was measured using a ViewLux plate reader (PerkinElmer).
Turning to `O=C1OC(=O)c2cc([N+](=O)[O-])ccc21`, the “viability change, negative = cytotoxic” value is -14.1%.

Consider `CN(C)N=Nc1ccccc1`, for which the “viability change, negative = cytotoxic” value was -0.617%.

For `CCCc1ccc(N)cc1`, the “viability change, negative = cytotoxic” value is 7.75%.

Turning to `CC(=O)CCc1ccc(O)cc1`, the “viability change, negative = cytotoxic” value was -23.6%.

As for `O=C(O)c1cccc(C(=O)O)n1`, the “viability change, negative = cytotoxic” value is 3.46%.

For `CCCCCCCCC=O`, the “viability change, negative = cytotoxic” value is 0.909%.

For the molecule `O=C(O)Cc1cc(I)c(Oc2cc(I)c(O)c(I)c2)c(I)c1`, the “viability change, negative = cytotoxic” value was -3.03%.

On to `O=Cc1ccccc1[N+](=O)[O-]`, for which the “viability change, negative = cytotoxic” value is -2.13%.

Turning to `CC(=O)OC(C)(C)C`, the “viability change, negative = cytotoxic” value was 1.89%.

For the molecule `O=C(O)/C=C/c1ccc(/C=C/C(=O)O)cc1`, the “viability change, negative = cytotoxic” value was -0.548%.

Turning to `NS(=O)(=O)c1cc2c(cc1Cl)NC(CSCc1ccccc1)=NS2(=O)=O`, the “viability change, negative = cytotoxic” value is 3.46%.

`CC/C=C\C#N`: the “viability change, negative = cytotoxic” value was 24.6%.

With `Nc1ccc2cc(S(=O)(=O)O)ccc2c1`, the “viability change, negative = cytotoxic” value is 4.29%.

As to `CCCCCCCCCCCCCCCCCC(=O)OCCCCCCCCCCCCCC(C)C`, the “viability change, negative = cytotoxic” value was -2.84%.

As to `C=C(C)[C@H]1CC=C(C)CC1`, the “viability change, negative = cytotoxic” value was 10.2%.

`OC[C@H]1O[C@@H]2O[C@H]3[C@H](O)[C@@H](O)[C@@H](O[C@H]4[C@H](O)[C@@H](O)[C@@H](O[C@H]5[C@H](O)[C@@H](O)[C@@H](O[C@H]6[C@H](O)[C@@H](O)[C@@H](O[C@H]7[C@H](O)[C@@H](O)[C@@H](O[C@H]8[C@H](O)[C@@H](O)[C@@H](O[C@H]9[C@H](O)[C@@H](O)[C@@H](O[C@H]1[C@H](O)[C@H]2O)O[C@@H]9CO)O[C@@H]8CO)O[C@@H]7CO)O[C@@H]6CO)O[C@@H]5CO)O[C@@H]4CO)O[C@@H]3CO`: the “viability change, negative = cytotoxic” value is 7.15% [at 28.9 µM].

As to `Cn1ccc2cc3c(cc21)CCN3C(=O)Nc1cccnc1`, the “viability change, negative = cytotoxic” value was -8.56% [at 28.9 µM].

With `FC(F)(F)C(F)(F)C(F)(F)C(F)(F)C(F)(F)C(F)(F)C(F)(F)C(F)(F)C(F)(F)C(F)(F)F`, the viability change, negative = cytotoxic is -11.7% [at 6.26 µM].

As for `C=C(C)[C@@H]1CCC2=CC(=O)C[C@@H](C)[C@]2(C)C1`, the “viability change, negative = cytotoxic” value is 12.7%.

In the case of `CCn1cc(C(=O)O)c(=O)c2cc(F)c(N3CCN(C)CC3)cc21`, the “viability change, negative = cytotoxic” value was -0.669% [at 28.9 µM].

Regarding `Cc1nccn1CC1CCc2c(c3ccccc3n2C)C1=O` (stereo not given), the “viability change, negative = cytotoxic” value is -2.56%.

In the case of `COc1ccc2cc(C=O)ccc2c1`, the “viability change, negative = cytotoxic” value was -14%.

Turning to `CCC(C(=O)NC(N)=O)c1ccccc1` (stereo not given), the “viability change, negative = cytotoxic” value was 2.81%.

`Nc1nc(F)nc2c1ncn2[C@@H]1O[C@H](CO)[C@@H](O)[C@@H]1O`: the “viability change, negative = cytotoxic” value is -17.5%.

`CCCCCCCCN(C)CCCCCCCC`: the “viability change, negative = cytotoxic” value was 2.75% [at 80.4 µM].

In the case of `OCCCCCCO`, the “viability change, negative = cytotoxic” value is 0.291% [at 80.4 µM].

Turning to `CC(C)(O)C(=O)c1ccc(OCCO)cc1`, the “viability change, negative = cytotoxic” value is -1.23%.

In the case of `CC(O)CN(CCCN(C)C)CCCN(C)C` (stereo not given), the “viability change, negative = cytotoxic” value was -2.84%.

Take `CC(C)COC(=O)C(C)C`: the “viability change, negative = cytotoxic” value was 3.1%.

With `C=CCOCC(O)CS(=O)(=O)O` (stereo not given), the “viability change, negative = cytotoxic” value was 6.29% [at 80.4 µM].

Turning to `OCc1ccccn1`, the “viability change, negative = cytotoxic” value is -0.598%.

Turning to `CC(C)CCCC(C)NCCC(C)C` (stereo not given), the “viability change, negative = cytotoxic” value is -5.75%.

Turning to `CC/C=C\CCCCO`, the “viability change, negative = cytotoxic” value was 4.75%.

As to `O=C(O)c1ccc[n+]([O-])c1`, the “viability change, negative = cytotoxic” value is 19.8%.

`CCOC(=O)Nc1ccc2c(c1)N(C(=O)CCN1CCOCC1)c1ccccc1S2`: the “viability change, negative = cytotoxic” value is 4.34%.

With `Cc1ccc(Nc2ccc(O)c3c2C(=O)c2ccccc2C3=O)cc1`, the “viability change, negative = cytotoxic” value was -9.79%.

With `CN(C)CCn1nnnc1SCC1=C(C(=O)O)N2C(=O)[C@@H](NC(=O)Cc3csc(N)n3)[C@H]2SC1`, the “viability change, negative = cytotoxic” value was 13.9%.

Take `NC(=O)Nc1nc2ccccc2[nH]1`: the “viability change, negative = cytotoxic” value was 11.9%.

For the molecule `CC(C)(C)N(CCO)CCO`, the “viability change, negative = cytotoxic” value was 9.09% [at 80.4 µM].

As to `C#CC(O)C(CC)CCCC` (stereo not given), the “viability change, negative = cytotoxic” value is 1.76%.
